High-throughput results (PubChem)
A selection: hits, their analogues and other compounds. The true share with any hit is near 0.95%.
FBPA Giardia inh – Giardia lamblia aldolase inhibition; hit rate 0.71% among 290,000; purified Giardia FBPA; A8B2U2; Potency, µM (top dose mostly 59.6 µM), actives largely listed as inhibitors; further: nearly all actives have a fitted effect of over 55% in size
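Giardia FBPA (40 nM reagent) was preincubated 10 min at RT with compound (up to 57.5 uM final), then substrate plus GAPDH/TPI/NAD/arsenate coupling system with diaphorase/resazurin was added; resorufin fluorescence (525/598 nm) was read after 20 min.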
RE007 growth inh – less growth of the S. pombe RE007 Vpr strain; S. pombe RE007 Vpr strain, BacTiter-Glo ATP luminescence, 24 h; Potency, µM (doses to about 92.2 µM), hits mostly inhibitors; hit rate 0.21% among 360,000; active means well fitted falling curve with a large enough effect; inconclusive means small, poorly fitted or top-dose-only effect; inactive means no such curve, though single readings can be large or run the other way; further: nearly all actives have a fitted effect of over 50% in size
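Fission yeast RE007 carrying one integrated HIV-1 vpr copy, seeded at OD 0.01 in PMG+AL medium with 23 nL pinned compound. Grown 24 h at 30 degrees; viability read by BacTiter-Glo luminescence after 5 min.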
Tb PYK inh – T. brucei pyruvate kinase inhibition. Q57TT1. Potency, µM (highest dose often 76.8 µM), usual class: inhibitors. hit rate 0.12% among 410,000. AID 624173. TbPYK enzyme, Kinase-Glo Plus ATP luminescence, 45 min; further: nearly all actives have a fitted effect of over 50% in size
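Screened from lowest to highest concentration, compounds were pinned into TbPYK/substrate mixtures, and ADP (130 uM final) was added. Plates sat at room temperature for 45 min prior to Kinase-Glo Plus detection by luminescence.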
LmPK inhibitor – LmPK (Leishmania mexicana) enzyme inhibition | Q27686 | purified LmPK, Kinase-Glo ATP luminescence, 1 h | Potency, µM (highest dose often 57.5 µM), actives largely listed as inhibitors | hit rate 0.37% among 290,000
Target sequence (Q27686 whole entry, looked up): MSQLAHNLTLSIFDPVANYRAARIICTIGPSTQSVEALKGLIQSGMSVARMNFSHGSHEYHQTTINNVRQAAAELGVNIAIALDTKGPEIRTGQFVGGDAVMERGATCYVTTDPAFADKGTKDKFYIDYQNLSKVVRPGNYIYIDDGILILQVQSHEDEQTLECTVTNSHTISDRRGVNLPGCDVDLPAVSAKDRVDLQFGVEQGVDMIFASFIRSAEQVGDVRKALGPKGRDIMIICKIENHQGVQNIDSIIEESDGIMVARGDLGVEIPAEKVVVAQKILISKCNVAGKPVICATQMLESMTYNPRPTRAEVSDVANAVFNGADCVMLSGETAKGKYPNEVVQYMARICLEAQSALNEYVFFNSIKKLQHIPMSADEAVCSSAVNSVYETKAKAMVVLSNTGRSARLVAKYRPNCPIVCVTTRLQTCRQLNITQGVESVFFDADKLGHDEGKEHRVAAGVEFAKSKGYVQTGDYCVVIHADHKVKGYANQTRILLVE
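Kinase-Glo luminescence read after 1 h RT reaction of 0.1 nM LmPK with 0.5 mM PEP and 0.1 mM ADP. Activity scaled between uninhibited and enzyme-free controls.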
A number is an active result; - = inactive; ? = inconclusive; . = not tested or not shown; ! = repeats disagree; [ ] = remark or other dose. Unless noted, the call rests on the fitted dose curve; in most records, active means well fitted curve in the direction sought with a large enough effect; inconclusive means small, poorly fitted or top-dose-only effect, or another doubt; inactive means no such curve, though single readings can be large; an effect the other way counts as inactive or inconclusive.

SMILES	FBPA Giardia inh	RE007 growth inh	Tb PYK inh	LmPK inhibitor
Cc1ccc(N2C(=O)C3C4C=CC(CNC(=S)Nc5ccc(F)cc5)(O4)C3C2=O)cc1 (stereo unspecified)	-	10µM	-	-
CCOC(=O)c1ncc2[nH]c3cccc(OC(C)C)c3c2c1C	-	.	.	.
C/C(CC(=O)Nc1ccccn1)=N\NC(=O)C(=O)Nc1cccc(C)c1	-	-	-	-
CCCCCCCCCCCCCCCC[n+]1ccccc1	-	16µM!	-	.
CN(C)c1ccc(-c2nccc(Nc3ccc(F)cc3)n2)cc1	-	.	.	.
O=[N+]([O-])c1ccc(S(=O)(=O)c2cccc(C(F)(F)F)c2)nc1	.	40µM	-	.
O=[N+]([O-])c1cccc(/C=N/n2c(-c3cccnc3)n[nH]c2=S)c1	-	-	2.2µM	-
Cc1ccc(NC(=O)c2cc(NC(=O)c3ccco3)ccc2N2CCOCC2)cc1	-	-	-	-
COc1cc(C2CC(=O)N3CN(c4ccccc4C)CSC3=C2C#N)cc(OC)c1OC (stereo unspecified)	4.46µM	.	.	-
COC(=O)c1ccccc1N/C=C/C(=O)c1ccc(Br)cc1	-	-	-	-
CC(=O)c1sc(NC(=O)c2ccccc2F)nc1C	-	-	-	14µM
COC(=O)C(N)Cc1ccc(O)c(O)c1 (stereo unspecified)	?	-	-	-
Cc1ccc(NC(=O)c2cc(N3C(=O)C=CC3=O)ccc2Cl)cc1C	-	10µM	?	-
COc1ccc(/C(C#N)=C/c2ccccn2)cc1	-	.	-	8.91µM
O=C(Nc1ncc([N+](=O)[O-])s1)c1cccs1	-	28µM	?	14µM
Cn1cccc1/C=C1\CCc2ccccc2C1=O	-	35µM	?	?
O=C(C1=C(O)C(=O)N(CCc2ccccc2)C1c1ccncc1)c1cc2ccccc2o1 (stereo unspecified)	-	-	-	-
COc1ccccc1/C=N/NC(=O)CC(=O)NCc1ccccc1	18µM	-	-	-
S=c1[nH]nc(CCSCc2ccccc2)n1-c1ccccc1	-	-	5.62µM	-
O=S(=O)(Nc1ccc(O)c2ccccc12)c1cccs1	?	-	-	11µM
COc1ccc([N+](=O)[O-])c(C=CC(=O)c2ccccn2)c1	.	-	-	.
Clc1ccc(-c2cn3ccccc3n2)cc1	-	?	-	-
CC(/C=C/C=C(\C)C(=O)O[C@@H]1O[C@H](CO[C@@H]2O[C@H](CO)[C@@H](O)[C@H](O)[C@H]2O)[C@@H](O)[C@H](O)[C@H]1O)=C\C=C\C=C(C)\C=C\C=C(/C)C(=O)O[C@@H]1O[C@H](CO[C@@H]2O[C@H](CO)[C@@H](O)[C@H](O)[C@H]2O)[C@@H](O)[C@H](O)[C@H]1O	.	.	-	.
C[C@@H]1[C@H](O)[C@@H](C)C=CC=CCCC=CC=CC=CC=C[C@H](O[C@H]2O[C@@H](C)[C@H](O)[C@@H](N)[C@@H]2O)CC2O[C@](O)(C[C@@H](O)[C@H](O)CC[C@@H](O)C[C@@H](O)C[C@@H](O)CC(=O)O[C@H]1C)C[C@H](O)[C@H]2C(=O)O	.	.	-	.
C=CCN(CC=C)C(=S)Nc1ccc2nsnc2c1	9.98µM	-	-	-
SMILES	FBPA Giardia inh	RE007 growth inh	Tb PYK inh	LmPK inhibitor
COc1ccc(COC(=O)N/N=C2/C[C@@H](O)[C@@H](O)[C@@H]3[C@@H]4C(=O)N(c5cccc(Oc6ccccc6)c5)C(=O)[C@H]4CC[C@@H]23)cc1	-[12.9 µM]	.	.	.
S=c1[nH]nc(-c2ccc(Cl)cc2Cl)n1-c1ccccc1	-	-	-	-
N/C(=N\OC(=O)c1ccc(Cl)cc1)c1[nH]ncc1Br	-	?	?	10µM
Cc1ccccc1OCCn1c(=N)n(C(C)C)c2ccccc21	.	.	-	.
COC(=O)c1nc(-c2ccc3c(n2)C(=O)C(N)=C(OC)C3=O)c(N)c(-c2ccc(OC)c(OC)c2O)c1C	10µM	-	-	-
C=CCC1=C(C)C(OC(=O)C2C(C=C(C)C)C2(C)C)CC1=O (stereo unspecified)	.	.	-	.
CCN(CC)CCn1c(-c2ccccc2)nc2c(NCCOC)nc(C)nc21	-	.	.	.
Cc1ccsc1C(=O)OCc1csc(-c2ccccc2)n1	-	-	-	15.8µM
COc1ccc(/C=C/C(=O)c2ccccn2)cc1	?	?	?	8.9µM
O=C(O)c1ccccc1-c1c2cc(Br)c(=O)cc-2oc2[c]([Hg])c(O)c(Br)cc12	22µM	.	?	.
Oc1ccccc1N=N/C(=N/Nc1ccccc1O)c1ccccc1	.	-	-	.
O=S(=O)(Nc1cc(Sc2cccc3cccnc23)c(O)c2ccccc12)c1ccc(F)cc1	1.1µM	?	?	-
N/C(=N\OC(=O)c1ccccc1Cl)c1ccccn1	-	?	?	7.1µM
COc1ccc(S(=O)(=O)Nc2cc(SCC(=O)O)c(O)c3ccccc23)cc1	7.9µM	-	?	?
CCN1/C(=C/c2ccc3ccccc3[n+]2CC)C=Cc2ccccc21	-	22µM	32µM	14µM
COC(=O)c1sccc1NC(=O)Nc1ccccc1F	-	-	?	14µM
CCOc1ccc(N2CC(NC(=O)C3CCCC3)CC2=O)cc1 (stereo unspecified)	.	.	-	.
CCc1ccc(C(=O)c2cn(Cc3ccc(F)cc3)c3cc(OC)c(OC)cc3c2=O)cc1	.	.	-	.
O=C(Nc1ccc2c(c1)OCCO2)c1cccs1	-	-	-	?
Cc1ccc(C23CC4CC(CC(NC(=O)N5CCN(C)CC5)(C4)C2)C3)cc1	-	13µM	-	-
O=C(O)CCc1ncc(C(F)(F)F)cc1Cl	-	-	-	-
CCCC(=O)OC1(C(=O)CO)CCC2C3CCC4=CC(=O)CCC4(C)C3C(O)CC21C (stereo unspecified)	-	.	.	.
Cc1cccc(-n2c(Cc3ccccc3)n[nH]c2=S)c1	-	-	?	7.08µM
OCC(O)COc1ccc(Cl)cc1 (stereo unspecified)	.	.	-	.
CCc1ccccc1N1CC23C=CC(O2)C(C(=O)OCC(C)C)C3C1=O (stereo unspecified)	-	-	-	-
SMILES	FBPA Giardia inh	RE007 growth inh	Tb PYK inh	LmPK inhibitor
Cc1ccc(C(=O)n2c(=S)nc3ccccn32)cc1	-	.	.	14µM
COc1ccc(/C=C2\CCCc3c2nc2ccccc2c3C(=O)O)cc1OC	7.92µM	.	.	-
CCOCCCNC(=O)/C(C#N)=C/c1ccc([N+](=O)[O-])o1	?	45µM	-	-
O=S(=O)(c1ccccc1Br)N(Cc1ccccc1)Cc1ccco1	-	.	.	.
CN(C)S(=O)(=O)c1cc(NC(=O)CNCc2ccccc2)ccc1Cl	?	-	-	-
Cc1cccc(-n2c(CCn3nc(C)c([N+](=O)[O-])c3C)n[nH]c2=S)c1	-	-	8.91µM	?
